We go through 27 compounds from PubChem BioAssay (NCATS).

Results filed as inconclusive are left out. The source made the active and inactive calls. Calls come from the whole dose curve; as a rule, active = well fitted inhibition curve with a large enough effect; inconclusive = small, poorly fitted or top-dose-only effect; inactive = no such curve, though single readings can be large or run the other way. Where a SMILES comes first, the peptide text is derived from it.

Experiment [1] relates to Zika virus NS2B-NS3 protease (unlinked complex). Briefly: Primary screen GU Rhodamine qHTS for Zika virus inhibitors: Unlinked NS2B-NS3 protease assay (AID 1347159). Note: nearly all actives have a fitted effect of over 60% in size. The following applies: Recombinant ZIKV NS2B-NS3 protease, Rhodamine110 substrate fluorescence; series mostly up to 107 µM. An outline of the steps: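 Unlinked NS2B/NS3, 25 nM; Rhod110 peptide, 1.5 microM; compounds, up to 114 microM. Reaction run 15 min at RT in 10 mM Tris-HCl pH 8.0, 0.01% Tween 20; kinetic fluorescence change fitted with a 4-parameter Hill model.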
(Quantitative high-throughput screening tests each substance at several concentrations.)

The subject of experiment [2] is Zika virus NS2B-NS3 protease (linked construct). Briefly: Primary screen NINDS Rhodamine qHTS for Zika virus inhibitors (AID 1347160). Note: nearly all actives have a fitted effect of over 55% in size. To be noted: purified NS2B-NS3 protease, Rhodamine110 substrate fluorescence; series mostly up to 57.1 µM. An outline of the steps: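 Single-chain NS2B-NS3 protease, 25 nM, pH 8.0; compounds preincubated 15 min. Activity: Rhodamine110 release from 1.5 microM substrate over 15 min, room temperature, data fitted to 4-parameter Hill.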
% is set by controls: 0 for no effect and ±100 for the full control effect; potency is the fitted concentration of half-maximal effect.

As for `CC[C@H](/C=C/[C@@H](C)[C@H]1CC[C@H]2[C@@H]3CC=C4C[C@@H](O)CC[C@]4(C)[C@H]3CC[C@]12C)C(C)C`, the results for the activity change, negative = inhibition in experiment [1] and in experiment [2] were 1.47% [at 11.5 µM] (inactive) and 7.22% [at 4.91 µM] (inactive), respectively.

On to `CCOC(=O)c1c(C)nn(-c2cccc([N+](=O)[O-])c2)c1C`, for which the Potency result in experiment [1] and in experiment [2] was “inactive” in each case.

Consider `CN1CC[C@@H](NC(=O)Nc2ccc(C#N)cc2)C[C@@H]1c1nc2ccccc2[nH]1`, for which the Potency entry in experiment [1] and in experiment [2] was “inactive” each time.

`CC1=CC2(O)/C=C/C(C)(O)CC(O)/C=C/C(=O)OC23C(=O)NC(CC(C)C)C3C1C` (centres undefined): the Potency result in experiment [1] and in experiment [2] was “inactive” each time.

On to `CC1NC(=O)CNC(=O)C(C(C)C)NC(=O)C2CCCN2C(=O)C(C(C)C)NC(=O)C(Cc2c[nH]c3ccccc23)NC1=O` (centres undefined) (cyclo(GAWVPV); configuration not given here), for which the Potency result in experiment [1] and in experiment [2] was “inactive” each time.

Take `CC(C)Nc1cc(-c2c[nH]c(C(=O)N[C@H](CO)c3cccc(Cl)c3)c2)c(Cl)cn1`: the Potency in experiment [1] is 44.7 µM (active). In addition, the Potency entry in experiment [2] is “inactive”.

For the compound `CC(NC(=O)CC(=O)O)c1nc2ccccc2c(=O)[nH]1` (centres undefined), the values for the Potency in experiment [1] and in experiment [2] were 44.7 µM (active) and 25.1 µM (active), respectively.

As to `CNc1nc(Nc2cnn([C@H]3CCN(C4COC4)C[C@@H]3F)c2Cl)ncc1C(F)(F)F`, the Potency entry in experiment [1] and in experiment [2] was “inactive” in each case.

For `CC(C)=CCCC1(C)Oc2cc3c(c4c2C2C(O4)C(C)(O)CCC21)CN(C(CCC(=O)O)C(=O)O)C3=O` (centres undefined), the Potency result in experiment [1] and in experiment [2] was “inactive” in each case.

Regarding `O=C(COc1ccc(Cl)cc1)NC1CCC(NC(=O)COc2ccc(Cl)cc2)CC1` (centres undefined), the Potency result in experiment [1] and in experiment [2] was “inactive” in each case.

In the case of `COc1cc([C@H]2OC[C@]3(OC(C)=O)[C@@H](c4ccc(O[C@@H]5O[C@H](CO)[C@@H](O)[C@H](O)[C@H]5O)c(OC)c4)OC[C@H]23)ccc1O`, the Potency entry in experiment [1] and in experiment [2] was “inactive” in each case.

As to `CC1=C2[C@@H]([C@H](C)CC[C@H]2/C=C(\C)C(=O)O)[C@H](O)C1`, the Potency result in experiment [1] and in experiment [2] was “inactive” each time.

Consider `Cc1ccc(C(=O)Nc2ccc(Oc3cc4cnn(C)c4cc3-c3cn[nH]c3)c(F)c2)c(=O)n1-c1ccc(F)cc1`, for which the Potency entry in experiment [1] and in experiment [2] was “inactive” each time.

Regarding `COc1cccc2c1CCC[C@H]2CN(C)CCc1ccc2ccoc2c1`, the Potency result in experiment [1] and in experiment [2] was “inactive” each time.

With `CC(=O)OC(CSC1CCC(=O)OC(C)CCC(=O)C1)C(=O)O` (centres undefined), the Potency result in experiment [1] and in experiment [2] was “inactive” throughout.

In the case of `C[C@]12CC[C@@H]3c4ccc(O[C@@H]5O[C@H](C(=O)O)[C@@H](O)[C@H](O)[C@H]5O)cc4CC[C@H]3[C@@H]1CCC2=O`, the Potency result in experiment [1] and in experiment [2] was “inactive” in each case.

Turning to `CCc1cc2c(=O)c(-c3nc4ccccc4s3)coc2c(CN2CCCCC2)c1O`, the Potency in experiment [1] is 12.6 µM (active). In experiment [2], the Potency entry was “inactive”.

Consider `CC(=O)c1c(O)cc2c(c1C)C(=O)CC(O)C2` (centres undefined), for which the Potency entry in experiment [1] and in experiment [2] was “inactive” in each case.

Consider `CC1(C)CC[C@]2(C(=O)O)CC[C@]3(C)C(=CCC4[C@@]5(C)CC[C@H](O[C@@H]6O[C@H](C(=O)O)[C@@H](O)[C@H](O)[C@H]6O)C(C)(CO)C5CC[C@]43C)C2C1` (some centres undefined), for which the Potency entry in experiment [1] and in experiment [2] was “inactive” in each case.

As for `CC(C)CC(=O)O[C@@H]1OC=C(CO[C@@H]2O[C@H](CO[C@@H]3O[C@H](CO)[C@@H](O)[C@H](O)[C@H]3O)[C@@H](O)[C@H](O)[C@H]2O)[C@H]2C[C@H](O)[C@@H](CO)[C@@H]12`, the Potency entry in experiment [1] and in experiment [2] was “inactive” each time.

Take `COc1cc(N2CCC(N(C)C)CC2)ccc1Nc1ncc(Cl)c(Nc2ccccc2P(C)(C)=O)n1`: the Potency entry in experiment [1] and in experiment [2] was “inactive” throughout.

With `COc1ccc(C(=O)O[C@H]2CC(C)=CC[C@@]3(C)[C@@H](OC(C)=O)C[C@@](O)(C(C)C)[C@H]23)cc1`, the Potency result in experiment [1] and in experiment [2] was “inactive” in each case.

Regarding `C[C@@H](OC(=O)/C=C/c1ccc(O)cc1)C1=C[C@]2(C=C[C@@H]3C(C(=O)O)=CO[C@@H](O[C@@H]4O[C@H](CO[C@@H]5O[C@H](CO)[C@@H](O)[C@H](O)[C@H]5O)[C@@H](O)[C@H](O)[C@H]4O)[C@@H]32)OC1=O`, the Potency result in experiment [1] and in experiment [2] was “inactive” in each case.

Consider `COc1ccc([C@H]2Cc3cccc(O)c3C(=O)O2)cc1`, for which the Potency result in experiment [1] and in experiment [2] was “inactive” throughout.

For `O=C(c1ccc(C#Cc2cccc(F)c2)cn1)N1CC2CC2C1` (centres undefined), the Potency entry in experiment [1] and in experiment [2] was “inactive” each time.

In the case of `Cc1ncc([N+](=O)[O-])n1CC(O)CN1CCOCC1` (centres undefined), the Potency entry in experiment [1] and in experiment [2] was “inactive” each time.

As for `CC(=O)O[C@@H]1[C@H](O[C@@H]2OC[C@](O)(CO)[C@H]2O)[C@@H](O[C@@H]2O[C@@H](C)[C@H](O)[C@@H](O)[C@H]2O)[C@H](OC(=O)[C@]23CCC(C)(C)C[C@H]2C2=CCC4[C@@]5(C)C[C@H](O)[C@H](O[C@@H]6O[C@H](C(=O)O)[C@@H](O)[C@H](O)[C@H]6O)[C@@](C)(C(=O)O)C5CC[C@@]4(C)[C@]2(C)CC3)O[C@@H]1C` (some centres undefined), the Potency result in experiment [1] and in experiment [2] was “inactive” in each case.
